This passage reports inhibition results from PubChem BioAssay AID778 (Sanford-Burnham Center for Chemical Genomics, 2007).

As a reminder, the inhibition is the drop in the measured response relative to a control, in per cent.

SMILES strings stand for the structures. Screen size: about 96,000 compounds; about 20,000 (21%) were called active.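 How the source made its calls: active means CYP2C19 inhibition above a set limit at 5 µM in the primary screen (cut at about 50% in these data); inactive means the rest.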 These entries were drawn from the full list.

For this assay, the target named is Cytochrome P450 2C19 (Homo sapiens) (UniProt P33261). The assay can be described thus: blockers of cytochrome P450 2C19 activity – biochemical, luminescence, ADME assay, primary screen (AID 778).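 Further: plate controls were negative control wells for no effect and 2.5 mM tranylcypromine positive control for full effect.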 The settings on record: CYP2C19 Supersomes, luciferin-H EGE luminescence, 30 min; at 5 µM; active compounds read high.
Chain of Cytochrome P450 2C19 (Homo sapiens) (P33261 whole entry, looked up): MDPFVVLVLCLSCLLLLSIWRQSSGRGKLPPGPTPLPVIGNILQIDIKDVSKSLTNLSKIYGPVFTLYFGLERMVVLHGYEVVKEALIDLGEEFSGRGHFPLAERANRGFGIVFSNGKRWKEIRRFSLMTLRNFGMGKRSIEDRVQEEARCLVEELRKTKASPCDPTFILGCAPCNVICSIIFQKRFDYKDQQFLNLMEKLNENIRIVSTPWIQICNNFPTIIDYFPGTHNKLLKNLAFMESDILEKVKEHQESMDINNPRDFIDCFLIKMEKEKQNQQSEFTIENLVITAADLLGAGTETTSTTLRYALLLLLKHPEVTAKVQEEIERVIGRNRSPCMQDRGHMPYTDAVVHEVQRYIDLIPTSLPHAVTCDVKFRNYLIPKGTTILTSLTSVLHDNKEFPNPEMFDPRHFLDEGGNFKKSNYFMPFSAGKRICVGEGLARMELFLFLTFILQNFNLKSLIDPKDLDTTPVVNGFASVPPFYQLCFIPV
Regarding `COc1ccc(OCCCC(=O)Nc2nnc(C3CCCO3)s2)cc1` (configuration not stated), the inhibition was 34.1% (inactive).
Next, `CC1CCCC(NC(=O)CSc2nccn2C)C1C` (configuration not stated): 97.2% (active); `CCC1CCCCN1CCNS(=O)(=O)c1ccc2c(c1)CCN2C(C)=O` (configuration not stated): -3.7% (inactive).
As for `CCCCOc1ccc(CSC(=N)N)cc1[N+](=O)[O-]`, the inhibition is 16.6% (inactive).
Under `CCOC(=O)N1CCC(O)(c2cc(C)c(C)cc2C)CC1` stands 43.5% (inactive); under `O=C(CN1CCN(S(=O)(=O)/C=C/c2ccccc2)CC1)NC(=O)NCc1ccco1`, 54% (active).
As for `COc1ccc(OC(C)C(=O)Nc2cccnc2)cc1` (configuration not stated), the inhibition was 7.1% (inactive).
For the compound `O=C1c2cccnc2C(=O)N1Cc1cccs1`, the inhibition was 21.3% (inactive).
Turning to `Cc1c(Cl)c([N+](=O)[O-])nn1Cc1ccc(C(=O)N/N=C\c2cc(Cl)ccc2O)o1`, the inhibition is 31.1% (inactive).
On to `CC(C)Oc1ccc(Oc2ccc(C(F)(F)F)cn2)cc1`, for which the inhibition was 23.2% (inactive).
Turning to `CN1CCN(c2cc(=O)n(-c3ccc(Cl)cc3)c(=O)[nH]2)CC1`, the inhibition was -16.7% (inactive).
For `O=C(Cc1ccc(S(=O)(=O)N2CCOCC2)s1)NCCC(c1ccccc1)c1ccccc1`, the inhibition is 41.9% (inactive).
Regarding `COc1cc(C2C(C(=O)OCCC#N)=C(C)NC3=C2S(=O)(=O)c2ccccc23)cc(OC)c1OC` (configuration not stated), the inhibition is 15.8% (inactive).
As to `O=C(CNS(=O)(=O)c1ccc(Br)s1)N1CCN(C(=O)c2ccco2)CC1`, the inhibition is 26.7% (inactive).
Turning to `CCSc1nnc(NC(=O)Cc2ccccc2OC)s1`, the inhibition was 36.5% (inactive).
As to `COc1ccccc1Nc1nc(N)nc(CN(C)C2CCCCC2)n1`, the inhibition was -23.9% (inactive).
Take `O=C(CSc1nnc2ccccn12)c1ccccc1`: the inhibition was 13.9% (inactive).
Under `COCCNC(=O)c1snc2ccc(Cl)cc12` stands -5.7% (inactive); under `COc1ccc(C(=O)Nc2ccccc2C(=O)N/N=C/c2ccccc2OC)cc1`, -5.9% (inactive); under `Cc1ccc(S(=O)(=O)NC(C)C(=O)Nc2ccccc2C(=O)N2CCCC2)cc1` (configuration not stated), 21.6% (inactive).
As for `CCC(=O)c1c[nH]c(C(=O)NCC2CCCO2)c1` (configuration not stated), the inhibition is -4.8% (inactive).
As to `CCCCNCc1ccc(SC)cc1`, the inhibition is 69.4% (active).
In the case of `CCOC(=O)Cc1csc(NC(=O)C(C)(C)C)n1`, the inhibition is 15.4% (inactive).
In the case of `COc1ccc(S(=O)(=O)Nc2ccc(F)cc2)c(C)c1C`, the inhibition was 94.9% (active).
On to `C=CCn1c(SCCOc2ccc(OC)cc2)nnc1C(NC(=O)c1ccc(OC)cc1)C(C)C` (configuration not stated), for which the inhibition is 35.4% (inactive).
Under `CCOc1ccc(S(=O)(=O)Nc2ccc(S(=O)(=O)Nc3cc(OC)ccc3OC)cc2)cc1` stands 91.8% (active).
With `Cc1nc(C)c(C(=O)Nc2ccc(C)c(F)c2)o1`, the inhibition is -9% (inactive).
Under `O=C(NCc1ccccn1)c1ccc2nc(-c3ccco3)c(-c3ccco3)nc2c1` stands 43.6% (inactive); under `CCC(c1nnnn1Cc1ccccc1)N(Cc1cc2cc(OC)ccc2[nH]c1=O)CC1CCCO1` (configuration not stated), 44.9% (inactive).
Next, `O=c1cccc(-c2ccc(Br)cc2)o1`: -9.6% (inactive); `COc1ccccc1NC(=O)/C=C/C(N)=O`: -0.2% (inactive); `CC(C)CNC(=S)NNC(=O)c1ccccc1OC(F)F`: 16.6% (inactive).
Under `Cc1cc(C)c2[nH]c(=O)c(C(c3nnnn3Cc3ccc4c(c3)OCO4)N3CCCC3)cc2c1` (configuration not stated) stands 68.4% (active); under `CCOc1cccc(=O)c2c(C)n(CC3CCCO3)c(C)c12` (configuration not stated), 92.1% (active); under `COc1cc2[nH]c(=S)n(CCN3CCCCC3C)c(=O)c2cc1OC` (configuration not stated), -5.5% (inactive).
Regarding `Cc1ccc(-n2c(C)cc(/C=N/Nc3ccc([N+](=O)[O-])cn3)c2C)c(C)c1`, the inhibition was -0.3% (inactive).
`CC(C)NS(=O)(=O)c1ccc(NC(=O)C2CCCCC2)cc1`: the inhibition was 13.3% (inactive).
With `Cc1ccc(C(=O)N2CCN(C(=O)N3CCOCC3)CC2)cc1`, the inhibition was 7.4% (inactive).
`CS(=O)(=O)N(C(=O)NC(=O)NC1CCS(=O)(=O)C1)C1CCCCC1` (configuration not stated): the inhibition is -6.1% (inactive).
Consider `CC1(C)Cc2cccc(OCC(N)=O)c2O1`, for which the inhibition was -16.5% (inactive).
Consider `O=S(=O)(c1cnccc1N1CCN(/N=C/c2ccc(Br)cc2)CC1)N1CCCCC1`, for which the inhibition was -12% (inactive).
As to `O=C(NCc1ccccc1)[C@@H]1CSC2c3ccccc3C(=O)N21` (some centres not stated), the inhibition is 81.2% (active).
Next, `CCOC(=O)c1c(NC(=O)CSc2nnc(C)c(=O)[nH]2)sc2c1CCC2`: -11.3% (inactive).
`CSCCC(NC(=O)COc1ccccc1)C(=O)OCC(=O)c1cc2ccccc2o1` (configuration not stated): the inhibition was 28.3% (inactive).
For `COC(C)(C)[C@]12CC(O)(C(C)C)ON1[C@H]1CCCCC1N2O` (some centres not stated), the inhibition was 7% (inactive).
On to `Cc1ccc2c(CSc3nncs3)cc(=O)oc2c1`, for which the inhibition is 86.8% (active).
Take `Cc1cc2ccccc2n1CCNC(=O)COc1ccc2ccccc2c1`: the inhibition was 14.5% (inactive).
Take `O=C(Nc1nn(Cc2ccccc2F)cc1Br)c1cccs1`: the inhibition was 57.4% (active).
Turning to `CCCC(=O)Nc1cc(OCC)c(NC(=O)NC2CCCCC2)cc1OCC`, the inhibition was 10.5% (inactive).
For the compound `CCCOC(=O)CC1C(=O)NCCN1Cc1ccc(F)cc1` (configuration not stated), the inhibition is 19.1% (inactive).
For `O=C(Nc1ccncc1)c1c(F)cccc1F`, the inhibition was 52.4% (active).
As to `COc1ccc(C(C)=O)cc1CN1C(=O)NC2(CCCCC2C)C1=O` (configuration not stated), the inhibition was 33.8% (inactive).
In the case of `O=C(O)[C@@H]1CCCN1c1ncnc2sc3c(c12)CCC3`, the inhibition is 6.9% (inactive).
Regarding `O=C(CS(=O)(=O)Cc1ccccc1)NCC1CCCO1` (configuration not stated), the inhibition is -6.7% (inactive).
In the case of `N#CC1=C(N)N(c2ccc(F)cc2)C(=O)C1`, the inhibition was -22.3% (inactive).
Under `COC(=O)c1sccc1NC(=O)c1cc(OC)c(OC)c(OC)c1` stands 5.1% (inactive).
Under `COC(=O)c1ccc(C2CC(=O)Nc3cc(OC)c(OC)cc32)cc1` (configuration not stated) stands 36.1% (inactive); under `CSc1nc2nc3c(c(=O)n2[nH]1)CCC3`, 4.1% (inactive); under `COc1ccc(N(C(=O)c2cccnc2)S(=O)(=O)c2ccc3c(c2)n(C)c(=O)n3C)cc1`, 57.8% (active).
Take `Cc1ccc2nc(NCCCNC(=O)c3cnccn3)c(C#N)cc2c1`: the inhibition is 17.1% (inactive).
Under `CCOc1ccc(S(=O)(=O)NCCSc2ccccc2)cc1` stands 98.7% (active); under `COC(=O)NC1(C(F)(F)F)NC(=O)N(C2CCCCC2)C1=O` (configuration not stated), 7.3% (inactive).
